Measurements: PubChem BioAssay AID1009 (NMMLSC, 2008)
About 200 (0.11%) of roughly 190,000 compounds were called active. No stated cut-off is given here; in the data, active means inhibition above about 40%. Many of the other results were omitted from the sample, so actives are more common in it than they were.

target: Induced myeloid leukemia cell differentiation protein Mcl-1 (Homo sapiens) (UniProt Q07820); test: inhibitors of Bim peptide binding to Mcl-1, primary screen, biochemical, bead-based flow cytometry, multiplex (AID 1009); conditions: Bim peptide-Mcl-1 binding, at 10 µM, hits give high values;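 further: 0% = no compound tracer wells and 100% = peptide blocker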
Sequence (Q07820 whole entry, looked up): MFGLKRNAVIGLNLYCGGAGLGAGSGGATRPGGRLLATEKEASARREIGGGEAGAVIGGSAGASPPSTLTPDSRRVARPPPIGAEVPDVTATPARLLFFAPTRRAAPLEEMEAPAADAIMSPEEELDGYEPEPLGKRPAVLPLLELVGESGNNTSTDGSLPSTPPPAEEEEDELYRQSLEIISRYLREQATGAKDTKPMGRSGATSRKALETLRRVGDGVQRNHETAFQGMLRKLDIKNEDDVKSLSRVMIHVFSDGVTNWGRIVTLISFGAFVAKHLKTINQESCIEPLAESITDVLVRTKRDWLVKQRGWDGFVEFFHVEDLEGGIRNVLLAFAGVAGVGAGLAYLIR

SMILES | inhibition
COCCNC(=O)COc1ccccc1C | 2% (inactive)
O=C(COC(=O)Cn1cnc2ccccc2c1=O)NCC12CC3CC(CC(C3)C1)C2 | -4% (inactive)
O=C(CCSc1ccccc1)N1CCN(c2ccccc2F)CC1 | -2% (inactive)
O=C(CC1SC(=Nc2ccccc2)N(Cc2ccccn2)C1=O)Nc1cccc(Cl)c1 (configuration not stated) | 2% (inactive)
Cc1ccc(S(=O)(=O)NCCC(c2ccccc2)c2ccccc2)cc1C(=O)O | 1% (inactive)
CC1CCCC(NC(=O)c2cccc(N3CCCC3=O)c2)C1C (configuration not stated) | 1% (inactive)
O=C(CCN1C(=O)/C(=C/c2cccs2)SC1=S)NNC(=O)c1cccc(O)c1 | 0% (inactive)
COc1ccc(CC2(CO)CCN(Cc3cnn(C)c3)CC2)cc1 | 8% (inactive)
O=C(CCN1C(=O)c2ccncc2C1=O)Nc1cc(F)ccc1F | 0% (inactive)
Cc1ccc2[nH]cc(CCCN3C(=O)c4ccccc4C3=O)c2c1 | -3% (inactive)
CCOC(=O)CN1CCC(c2ccccc2)CC1 | 2% (inactive)
O=C(NCCCN1CCOCC1)c1ccccc1NS(=O)(=O)c1ccc(F)cc1 | 3% (inactive)
CC(=O)N/N=C/c1cc2c(cc1[N+](=O)[O-])OCO2 | -2% (inactive)
Cn1cc(Cl)c(C(=O)NNC(=S)Nc2cccc(Cl)c2)n1 | -1% (inactive)
Cc1cccc(C(=O)OCC(=O)NCC(C)C)c1O | 4% (inactive)
O=C(Cn1c2[n+](c3ccc(C(F)(F)F)cc31)CCCCC2)Nc1c(F)cccc1F | 2% (inactive)
CCOc1cc(CNCc2ccccn2)ccc1OCC(=O)NC(C)(C)C | -5% (inactive)
CCCCC(CC)CNC(=O)C(=O)C1C(=O)Nc2ccccc21 (configuration not stated) | -2% (inactive)
CCCn1c(C(O)c2ccc(OCC)cc2)nc2ccccc21 (configuration not stated) | 0% (inactive)
COC(=O)c1cc(NC(=O)c2cccnc2)ccc1N1CCOCC1 | -2% (inactive)
CCN1CCN(C(=O)CN(C)S(=O)(=O)c2ccc3ccccc3c2)CC1 | 0% (inactive)

SMILES | inhibition
Cc1nnsc1C(=O)N/N=C/c1cccc(C(F)(F)F)c1 | -2% (inactive)
O=C(N/N=C/c1cc([N+](=O)[O-])ccc1O)/C(=C\c1cccs1)NC(=O)c1ccccc1 | 0% (inactive)
O=C1CS(=O)CN1c1ccc(Oc2ccccc2)cc1 (configuration not stated) | 0% (inactive)
CC(C(=O)NCC1CCCCC1)N(C)Cc1cccc(Cl)c1 (configuration not stated) | -1% (inactive)
Cc1ccc(NN=Nc2nc3c([nH]2)c(=O)n(C)c(=O)n3C)cc1 | -7% (inactive)
Cc1cc(C)c(C(N)=O)c(Cl)n1 | 0% (inactive)
COc1cccc(NC(=O)C(Sc2nc3ccccc3c(=O)n2CC(C)C)c2ccccc2)c1 (configuration not stated) | -1% (inactive)
CCOC(=O)c1sc2nc(C)nc(Nc3ccc(OC)c(OC)c3)c2c1C | 3% (inactive)
CC(=O)N1CCN(S(=O)(=O)c2ccc(C)c([N+](=O)[O-])c2)C1C(C)C (configuration not stated) | 0% (inactive)
CCN(CC)c1ccc(C(=O)N/N=C(\C)c2cccc(OC)c2)cc1 | 1% (inactive)
O=C(/C=C/c1ccc([N+](=O)[O-])cc1)NCCSCc1ccco1 | -5% (inactive)
NC(=O)c1ccc(N2CCOCC2)nc1 | 1% (inactive)
Cc1ccc(S(=O)(=O)N(C)C)cc1NC(=O)COC(=O)C1COc2ccccc2O1 (configuration not stated) | 3% (inactive)
CCOC(=O)/C(C#N)=C/c1ccc(N2CCCCC2)cc1 | 0% (inactive)
CCOC(=O)N1CCC(NC(=O)COc2cc(=O)n(C)c3ccccc23)CC1 | -1% (inactive)
O=C(c1ccc(F)cc1)N1CCC(n2nnc3ccccc32)CC1 | -2% (inactive)
Cc1ccc(C(=O)COC(=O)c2cccc(N3C(=O)c4c(C)nc5ccccc5c4C3=O)c2)cc1C | -5% (inactive)
CCCn1c(C(O)c2cc(OC)ccc2OC)nc2ccccc21 (configuration not stated) | 80% (active)
COc1ccc(N(CC(=O)Nc2ccc(C)cc2C)S(=O)(=O)c2ccccc2[N+](=O)[O-])c(OC)c1 | 4% (inactive)
CN1CCN(CC#CCC2(O)c3ccccc3-c3ccccc32)CC1 | -1% (inactive)
COc1ccc(CC(NC(C)=O)C(=O)NC2CCN(C(=O)C3CC3)CC2)cc1OC (configuration not stated) | 1% (inactive)

SMILES | inhibition
NS(=O)(=O)c1ccc(NC(=O)COC(=O)c2ccco2)cc1 | 1% (inactive)
Cc1[nH]c2ccccc2c1/C=C(/C#N)C(=O)NC(C)C | 0% (inactive)
O=C(Nc1ccc2oc(-c3ccccc3F)nc2c1)c1ccco1 | -3% (inactive)
CSc1ccc(CN2C(=O)NC3(CCCCCC3)C2=O)cc1 | 3% (inactive)
CCOC(=O)N1CCC(c2cc(=O)n(-c3ccccc3)[nH]2)CC1 | 42% (active)
COc1ccc(CN(C)C(=S)Nc2ccc(Cl)cc2Cl)cc1 | 1% (inactive)
Cc1ccc(S(=O)(=O)/N=C(\N)c2ccc(F)cc2)cc1 | 0% (inactive)
COCC1CCCN(Cc2cn[nH]c2-c2cc3ccccc3o2)C1 (configuration not stated) | -3% (inactive)
Cc1c(CCOC(=O)c2cc([N+](=O)[O-])ccc2Cl)sc[n+]1CCCCS(=O)(=O)[O-] | -1% (inactive)
CN(C)c1ccc(C(CC(=O)O)C(=O)O)cc1 (configuration not stated) | -1% (inactive)
COC(=O)c1ccc(NC(=O)CSc2nncc3ccc(OC)c(OC)c23)cc1 | 1% (inactive)
CCc1[nH]nc(C(=O)N2CCCC(CNS(=O)(=O)c3cccs3)C2)c1C (configuration not stated) | 0% (inactive)
COc1ccccc1CNS(=O)(=O)c1ccc(C)cc1 | -2% (inactive)
N#CCOc1ccc(C2=NO[C@@H]3[C@@H]4C[C@@H]([C@H]5C(=O)N(c6ccc7c(c6)OCO7)C(=O)[C@@H]45)[C@H]23)cc1 | -7% (inactive)
Cc1ccc(S(=O)(=O)Cc2cc(-c3ccc(Cl)cc3)no2)cc1 | 0% (inactive)
COc1cc(C2OC(c3cc(OC)c(OC)c(OC)c3)C(C)C2C)cc(OC)c1OC (configuration not stated) | 0% (inactive)
Cc1cc(NC(=O)CN2C(=O)NC(CCc3ccccc3)C2=O)no1 (configuration not stated) | -1% (inactive)
Cc1nc(N2CCC(C)CC2)c2c(C)c(C(=O)Nc3cc(F)ccc3C)sc2n1 | -1% (inactive)
CCO[C@H]1OC(C(=O)N2CCOCC2)=C[C@@H](c2ccc3c(c2)OCO3)[C@@H]1CCCO | -2% (inactive)
O=C(O)c1cccc(NC(=S)N/N=C/c2c[nH]c3ccccc23)c1 | -3% (inactive)
